Where “and” joins values, the source holds several entries; their conditions need not be identical. Equal values may be shown once. Some compounds were tested as several samples or in several runs, with calls that do not always agree. Calls of active or inactive are those of the source. The calls were made as follows: active = hit-call score of the fitted dose curve at least 0.9, where 1 is the maximum; inactive = score below 0.9.
What was measured:
[1] = BSK_BF4T_SRB: Viability Assessment in the BioMAP Diversity Plus: BF4T Assay (AID 2284274); settings: primary human bronchial epithelial cells with fibroblasts;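 as to AC50: total cell protein by sulforhodamine B staining as a cytotoxicity measure; measured 24 h after compound addition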
Outline: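 Cytotoxicity measured as total protein: cells fixed with 10% TCA, stained with 0.1% SRB, read at 560 nm. Bronchial epithelial/dermal fibroblast co-culture, 24 h after dosing, with positive-direction fitting relative to DMSO.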

[2] = read-out: urokinase Plasminogen Activator (uPA), PLAU (gene 5328); assay: BSK_BF4T_uPA: BioMAP Diversity Plus: BF4T Assay for urokinase Plasminogen Activator (uPA) Biomarker Activity (AID 2284275); settings: primary human bronchial epithelial cells with fibroblasts
Outline: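 uPA levels measured by ELISA at 24 hours in BF4T cultures (bronchial epithelial cells plus dermal fibroblasts) and compared with DMSO; cytotoxicity tracked in parallel cultures by sulforhodamine B staining.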

[3] = read-out: Interleukin-8 (IL8), CXCL8 (gene 3576); assay: BSK_IMphg_IL8: BioMAP Diversity Plus: IMphg Assay for Interleukin-8 (IL8) Biomarker Activity (AID 2284277); settings: primary human endothelial cells with macrophages
Outline: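 IL-8 levels were measured by ELISA 24 h after dosing in primary human venular endothelial cell–macrophage cultures, referenced to DMSO; parallel SRB staining monitored overt cytotoxicity.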

[4] = read-out: Intercellular Adhesion Molecule 1 (ICAM1), ICAM1 (gene 3383); assay: BSK_BE3C_ICAM1: BioMAP Diversity Plus: BE3C Assay for Intercellular Adhesion Molecule 1 (ICAM1) Biomarker Activity (AID 2284278); settings: primary human bronchial epithelial cells;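 as to outcome: cell-surface ICAM-1 protein level quantified by ELISA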
Outline: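 ICAM-1 quantified by ELISA and fitted against DMSO baseline, 24 h post-dosing in BE3C cultures of primary human lung bronchial epithelial cells. Cytotoxicity checked in parallel cultures by total protein SRB staining.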

[5] = read-out: Interferon-inducible T-cell alpha chemoattractant (ITAC), CXCL11 (gene 6373); assay: BSK_BE3C_ITAC: BioMAP Diversity Plus: BE3C Assay for Interferon-inducible T-cell alpha chemoattractant (ITAC) Biomarker Activity (AID 2284279); settings: primary human bronchial epithelial cells
Outline: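 BE3C cells (human primary bronchial epithelium), 24 h compound exposure, I-TAC by ELISA, DMSO = negative control/baseline, positive fitting direction.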

[6] = read-out: Interleukin-8 (IL8), CXCL8 (gene 3576); assay: BSK_BE3C_IL8: BioMAP Diversity Plus: BE3C Assay for Interleukin-8 (IL8) Biomarker Activity (AID 2284280); settings: primary human bronchial epithelial cells
Outline: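 Dose human bronchial epithelial cells with chemical; incubate 24 h; quantify IL-8 by ELISA; fit response upward versus DMSO controls.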

[7] = read-out: Epidermal growth factor receptor (EGFR), EGFR (gene 1956); assay: BSK_BE3C_EGFR: BioMAP Diversity Plus: BE3C Assay for Epidermal growth factor receptor (EGFR) Biomarker Activity (AID 2284281); settings: primary human bronchial epithelial cells
Outline: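 ELISA read-out of EGFR levels on human bronchial epithelial primary cells collected 24 h post-dosing. DMSO served as negative control and baseline for gain-of-signal fitting.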

KRT18 (gene 3875) = assay: BSK_BE3C_Keratin818: BioMAP Diversity Plus: BE3C Assay for Keratin 818 Biomarker Activity (AID 2284282); settings: primary human bronchial epithelial cells
Outline: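 ELISA readout of Keratin 8/18 in human primary bronchial epithelial cultures after 24 h chemical exposure, DMSO baseline. Parallel SRB staining (0.1%, TCA-fixed, 560 nm) served as cytotoxicity check.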

[8] = read-out: Matrix Metallopeptidase 9 (MMP9), MMP9 (gene 4318); assay: BSK_BE3C_MMP9: BioMAP Diversity Plus: BE3C Assay for Matrix Metallopeptidase 9 (MMP9) Biomarker Activity (AID 2284283); settings: primary human bronchial epithelial cells
Outline: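 ELISA read-out of MMP-9 after 24 h compound exposure of human lung bronchial epithelial primary cells (BE3C). Fit in gain direction vs DMSO negative control; total protein by SRB in parallel cultures flagged overt cytotoxicity.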

[9] = read-out: Matrix Metallopeptidase 9 (MMP9), MMP9 (gene 4318); assay: BSK_BF4T_MMP9: BioMAP Diversity Plus: BF4T Assay for Matrix Metallopeptidase 9 (MMP9) Biomarker Activity (AID 2284276); settings: primary human bronchial epithelial cells with fibroblasts
Outline: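 MMP-9 levels were measured by ELISA after 24 h exposure of bronchial epithelial cell/dermal fibroblast co-cultures, with DMSO as baseline. Parallel cultures were stained with 0.1% SRB after TCA fixation, read at 560 nm, to flag overt cytotoxicity.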

With `O=S(=O)(OCCOC(F)(F)F)C(F)(F)F` the outcome [1] was “inactive”, the outcome [2] was “inactive” and the outcome [3] was “inactive”. For the same compound, the outcome [4] was “inactive”, the outcome [5] was “inactive” and the outcome [6] was “inactive”. The outcome [7] was “inactive”, the outcome (KRT18 (gene 3875)) was “inactive” and the outcome [8] was “inactive”.

In the case of `O=S(=O)(O)C(F)(F)C(F)(F)C(F)(F)C(F)(F)C(F)(F)C(F)(F)C(F)(F)F`, the outcome [1] is reported as “inactive”, the outcome [2] is reported as “inactive” and the outcome [3] is reported as “inactive”. For the same compound, the outcome [4] was “inactive”, the outcome [5] was “inactive” and the outcome [6] was “inactive”. The outcome [7] was “inactive”, the outcome (KRT18 (gene 3875)) was “inactive” and the outcome [8] was “inactive”.

In the case of `O=S(=O)(OCC(F)F)C(F)(F)F`, the outcome [1] is reported as “inactive”, the outcome [2] is reported as “inactive” and the outcome [3] is reported as “inactive”. For the same compound, the outcome [4] was “inactive”, the outcome [5] was “inactive” and the outcome [6] was “inactive”. The outcome [7] was “inactive”, the outcome (KRT18 (gene 3875)) was “inactive” and the outcome [8] was “inactive”.

In the case of `C=C(C)C(=O)OCCC(F)(F)C(F)(F)C(F)(F)C(F)(F)C(F)(C(F)(F)F)C(F)(F)F`, the outcome [1] is reported as “inactive”, the outcome [9] is reported as “inactive” and the outcome [3] is reported as “inactive”. For the same compound, the outcome [4] was “inactive”, the outcome [5] was “inactive” and the outcome [6] was “inactive”. The outcome [7] was “inactive”, the outcome (KRT18 (gene 3875)) was “inactive” and the outcome [8] was “inactive”.

For `FC(F)(I)C(F)(F)C(F)(F)C(F)(F)I`, the AC50 [1] was 51.3 µM (active) and 50.7 µM (active) and 46.5 µM (active), the AC50 [9] was 54.1 µM (active) and 47 µM (active) and 46.8 µM (active) and the AC50 [3] was 1.19 µM (active). The outcome [3] was “inactive”, the AC50 [4] was 44.1 µM (active) and 41.4 µM (active) and 55.3 µM (active) and the AC50 [5] was 46.2 µM (active) and 51.9 µM (active) and 49.2 µM (active). For the same compound, the AC50 [6] was 47.4 µM (active) and 46 µM (active), the outcome [6] was “inactive” and the AC50 [7] was 45.3 µM (active) and 47.3 µM (active) and 46.8 µM (active). For the same compound, the AC50 (KRT18 (gene 3875)) was 47 µM (active) and 47.5 µM (active) and 43.1 µM (active), the AC50 [8] was 56.5 µM (active) and 55.2 µM (active) and the outcome [8] was “inactive”.

In the case of `O=C(CC(=O)C(F)(F)C(F)(F)F)C(F)(F)F`, the outcome [1] is reported as “inactive”, the outcome [9] is reported as “inactive” and the outcome [3] is reported as “inactive”. The outcome [4] was “inactive”, the outcome [5] was “inactive” and the outcome [6] was “inactive”. For the same compound, the outcome [7] was “inactive”, the outcome (KRT18 (gene 3875)) was “inactive” and the outcome [8] was “inactive”.

For `OCC(F)(F)C(F)(F)C(F)(F)C(F)(F)C(F)(F)C(F)F`, the outcome [1] was “inactive”, the outcome [9] was “inactive” and the outcome [3] was “inactive”. For the same compound, the outcome [4] was “inactive”, the outcome [5] was “inactive” and the outcome [6] was “inactive”. The outcome [7] was “inactive”, the outcome (KRT18 (gene 3875)) was “inactive” and the outcome [8] was “inactive”.

For `O=C(Cl)C(F)(F)C(F)(F)C(F)(F)C(F)(F)C(F)(F)C(F)(F)C(F)(F)C(F)(F)F`, the AC50 [1] was 30 µM (active) and 50.1 µM (active), the outcome [1] was “inactive” and the AC50 [3] was 6.67 µM (active) and 5.95 µM (active) and 19.6 µM (active). For the same compound, the AC50 [4] was 50.4 µM (active) and 58.6 µM (active) and 57.1 µM (active), the AC50 [5] was 48.3 µM (active) and 46.7 µM (active) and 48.2 µM (active) and the AC50 [6] was 30 µM (active) and 43.4 µM (active) and 38.6 µM (active). For the same compound, the AC50 [7] was 39 µM (active) and 43.6 µM (active) and 45.5 µM (active), the AC50 (KRT18 (gene 3875)) was 47.8 µM (active) and 43.9 µM (active) and 46.8 µM (active) and the AC50 [8] was 55.1 µM (active) and 54.8 µM (active).

For `FC(F)(F)C(F)(F)C(F)(F)C(F)(F)C(F)(F)C(F)(F)CCS`, the outcome [1] was “inactive”, the outcome [2] was “inactive” and the AC50 [3] was 0.876 µM (active). The outcome [3] was “inactive”, the outcome [4] was “inactive” and the outcome [5] was “inactive”. The outcome [6] was “inactive”, the outcome [7] was “inactive” and the outcome (KRT18 (gene 3875)) was “inactive”. The outcome [8] was “inactive”.

In the case of `O=C(O)C(F)(F)C(F)(F)C(F)(F)C(F)(F)F`, the outcome [1] is reported as “inactive”, the outcome [9] is reported as “inactive” and the outcome [3] is reported as “inactive”. The outcome [4] was “inactive”, the outcome [5] was “inactive” and the outcome [6] was “inactive”. For the same compound, the outcome [7] was “inactive”, the outcome (KRT18 (gene 3875)) was “inactive” and the outcome [8] was “inactive”.

With `OCCCC(F)(F)C(F)(F)C(F)(F)C(F)(F)C(F)(F)C(F)(F)C(F)(F)F` the AC50 [1] was 51 µM (active) and 53.6 µM (active), the AC50 [3] was 47.5 µM (active) and the outcome [3] was “inactive”. For the same compound, the AC50 [4] was 53.8 µM (active) and 51.3 µM (active), the AC50 [5] was 45.9 µM (active) and 46.9 µM (active) and the AC50 [6] was 37.1 µM (active) and 43 µM (active). The AC50 [7] was 20.4 µM (active) and 47.3 µM (active), the AC50 (KRT18 (gene 3875)) was 50.6 µM (active) and 48.5 µM (active) and the AC50 [8] was 47.3 µM (active) and 55.3 µM (active).

With `CCCCCCCCC(F)(F)C(F)(F)C(F)(F)C(F)(F)C(F)(F)C(F)(F)F` the outcome [1] was “inactive”, the outcome [2] was “inactive” and the outcome [3] was “inactive”. For the same compound, the outcome [4] was “inactive”, the outcome [5] was “inactive” and the outcome [6] was “inactive”. For the same compound, the outcome [7] was “inactive”, the outcome (KRT18 (gene 3875)) was “inactive” and the outcome [8] was “inactive”.

In the case of `O=C(O)C(F)(OC(F)(F)C(F)(OC(F)(F)C(F)(F)C(F)(F)F)C(F)(F)F)C(F)(F)F` (configuration not stated), the outcome [1] is reported as “inactive”, the outcome [9] is reported as “inactive” and the outcome [3] is reported as “inactive”. For the same compound, the outcome [4] was “inactive”, the outcome [5] was “inactive” and the AC50 [6] was 25 nM (active). The outcome [6] was “inactive”, the outcome [7] was “inactive” and the outcome (KRT18 (gene 3875)) was “inactive”. The outcome [8] was “inactive”.

With `N=C(N)C(F)(F)C(F)(F)C(F)(F)C(F)(F)C(F)(F)C(F)(F)C(F)(F)F` the outcome [1] was “inactive”, the AC50 [3] was 30 µM (active) and the outcome [3] was “inactive”. The outcome [4] was “inactive”, the outcome [5] was “inactive” and the AC50 [6] was 30000 nM (active). The outcome [6] was “inactive”, the outcome [7] was “inactive” and the outcome (KRT18 (gene 3875)) was “inactive”. The outcome [8] was “inactive”.

Reference: PubChem BioAssay (EPA / NIEHS)
